Screening results (PubChem)
IP6K1 inh = blocks human inositol hexakisphosphate kinase 1; Q92551; IP6K1 kinase, ADP-Glo luminescence, 2 h; stronger effect = lower value; activity change, % (series mostly up to about 58 µM); hit rate 0.81% among 140,000; AID 1645851; in the data active means activity change below about -25%; further: on the % scale 0 is the no-effect control and ±100 the full control effect
Target sequence (Q92551 whole entry, looked up): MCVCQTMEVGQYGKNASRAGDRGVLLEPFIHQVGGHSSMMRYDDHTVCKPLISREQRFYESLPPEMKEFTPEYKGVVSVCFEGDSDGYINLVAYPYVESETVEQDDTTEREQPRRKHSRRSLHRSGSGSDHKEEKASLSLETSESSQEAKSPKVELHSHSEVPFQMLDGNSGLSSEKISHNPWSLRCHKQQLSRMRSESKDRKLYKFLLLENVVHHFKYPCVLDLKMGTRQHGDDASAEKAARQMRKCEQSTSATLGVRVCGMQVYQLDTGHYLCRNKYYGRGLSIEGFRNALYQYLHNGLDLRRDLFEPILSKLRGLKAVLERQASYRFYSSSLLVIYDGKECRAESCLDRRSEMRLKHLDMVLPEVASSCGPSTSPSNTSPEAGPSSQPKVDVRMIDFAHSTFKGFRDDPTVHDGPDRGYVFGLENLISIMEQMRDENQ
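ADP-Glo luminescence measures ADP made by human IP6K1 during a 2 h RT reaction with ATP/IP6 (mix at 1.3 mM/130 uM); top library doses 57.5 and 19.1 uM final.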
KDM5B inhibitor = blocks human KDM5B histone demethylase activity; KDM5B demethylase, FDH-coupled NADH fluorescence (FDH is formaldehyde dehydrogenase); hit rate 2.6% among 220,000; Potency, µM (top dose mostly 57.7 µM), actives largely listed as inhibitors; active means well fitted inhibition curve with a large enough effect; inconclusive means small, poorly fitted or top-dose-only effect; inactive means no such curve, though single readings can be large or run the other way; further: potency means the concentration at half of the fitted maximal effect; 0% is about no effect; nearly all actives have a fitted effect of over 70% in size
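Here, H3K4me3 peptide (12.5 µM in substrate mix) is demethylated by KDM5BΔAP, 200 nM final, after 10 min compound exposure. Formaldehyde product is coupled through FDH (0.25 U/mL in mix) to NADH fluorescence; 30-min ΔRFU feeds dose-response curves.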
* = called active by the depositor; i = inactive; ? = inconclusive; . = no result given. Shown are actives, neighbours in structure and some others; about 2.8% of the full set was active somewhere.

SMILES	IP6K1 inh	KDM5B inhibitor
CN(C)c1cc(=O)c2ccnc(Nc3cccnc3)c2o1	-8	?
CNc1nc2c(c(C(=O)N3CCCC3)n1)CN(C(=O)Cn1nccc1C)CC2	-2	22µM*
C=CCNC(=O)c1cccnc1N1CC2CC(C1)[C@H]1CCCC(=O)N1C2 (some centres not stated)	1	25µM*
COCc1ccc2c(c1)c(OC(C)(C)C(=O)NCc1ccncc1)nn2Cc1ccccc1	2	i
CCN(C(=O)CSc1nc(CN2CCOCC2)nc2ccccc12)C1CCS(=O)(=O)C1 (configuration not stated)	.	i
O=C(NCc1cccc(Cl)c1)C1CCN(C(=O)c2ccc(-c3cncnc3)cc2)CC1	13	.
CCOCCNC(=O)CNC(=O)c1ccc(-c2cnc3ccccc3c2)cc1	2	.
Cc1cc(-c2cc3c(ccn3C)c(C(=O)NCc3c(C)cc(C)[nH]c3=O)n2)ccn1	41	i
CC1(C(=O)Nc2ccc(C(N)=O)cc2)CCCc2cnc(Nc3ccccc3)nc21 (configuration not stated)	0	i
CC(CCc1ccccc1)NC(=O)CCn1ccn2nc3c(c2c1=O)CCCC3 (configuration not stated)	18	i
O=C(c1ccc(Cl)cc1)N1CCNc2cnc(Nc3cccc(C(F)(F)F)c3)nc2C1	-6	?
CC(C)c1ccc(/C=C(/C#N)C(=O)Nc2ccc(N3CCOCC3)cc2)cc1	.	i
COc1ccc(CCNC(=O)Cc2c(C)c3c(cc(C)c4c(C)c(C)oc43)oc2=O)cc1OC	-16	i
CCOC(=O)[C@H]1C[C@]2(CCCCNC2=O)N(C(=O)/C=C/c2ccccc2)[C@H]1c1ccco1	7	.
O=C(NCc1cccnc1)c1nc(-c2ccc(Cl)cc2Cl)c2cnccn12	-14	?
COc1ccc2[nH]c(=O)c(CCC(=O)NCCN3CCCCCC3)cc2c1	28	28µM*
O=C(C1CC1)N1CC[C@](O)(c2ccccc2)[C@H](N2CCCC2)C1	19	16µM*
COc1cc(OC)cc(-c2onc(C)c2C(=O)NCc2ccccc2C)c1	-10	i
COCCNC(=O)c1cc(C2CC2)nc2onc(C3CCNC3)c12 (configuration not stated)	16	79µM*
COc1ccc(C(=O)NCCc2ncc(C)n2C2CC2)cn1	1	i
COc1ccc(C(=O)N2CCCC3(C2)Nc2cccnc2NC3=NC2CCCC2)cc1F (configuration not stated)	1	?
O=C(NCc1ccc(OC(F)(F)F)cc1)N1CCc2nc3cc[nH]n3c(=O)c2C1	0	?
O=C(NCC1Cn2cccc2CN1Cc1ccccc1)c1ccsc1 (configuration not stated)	-2	25µM*
O=C(NCC1Cn2cccc2CN1Cc1ccccc1)c1c[nH]c2ccccc12 (configuration not stated)	0	?
CCC(O)c1cc2n(n1)CCN(C(=O)CCc1cn3ccccc3n1)C2 (configuration not stated)	10	11µM*
SMILES	IP6K1 inh	KDM5B inhibitor
CCc1noc(-c2cccn3c(CNC(=O)C(C)c4ccccc4)nnc23)n1 (configuration not stated)	6	22µM*
Cn1nc(C2CCCN2)c2c(C(=O)NCc3ccncc3)cc(C3CC3)nc21 (configuration not stated)	-5	79µM*
CC(=O)NC1(C)CCN(Cc2ccc(-c3cccc4ncccc34)cc2)C1 (configuration not stated)	-7	40µM*
Cc1cccc(C(=O)N2CCC(Oc3ncccc3C(N)=O)C2)c1 (configuration not stated)	24	i
COc1ccc(CCNC(=O)c2c(C)noc2-c2ccccc2OC)cc1OC	-10	i
COc1cccc(CN2Cc3nc(-c4cnn(C)c4)ccc3OCC2=O)c1	7	i
c1ccc(OCC2CN(Cc3ccc4[nH]ccc4c3)CC23CN(c2ccccc2)C3)cc1 (configuration not stated)	-1	?
O=C(O)CN1CCN(Cc2ccc(OCCc3ccccc3)cc2)CC1=O	10	25µM*
COc1ccc(N2C(=O)CSC23CCN(C(=O)c2ccccc2Br)CC3)cc1	9	35µM*
Cc1cc2cc(-c3c(C)noc3C)nc(Nc3ccc(Cl)cc3)c2o1	16	22µM*
O=C(Nc1cccc(Cl)c1F)c1cc(S(=O)(=O)N2CCOCC2)c(Cl)cc1Cl	.	i
COC(=O)NC1CCN(c2ccc3nnc(-c4ccccc4)n3n2)CC1	-11	.
COc1ccc(CN[C@H]2[C@H](O)[C@H](O)C[C@@H]2c2ccc(N3CCOCC3)nc2)cn1	-4	32µM*
CC(=O)N1CCC(C(=O)N2CCC(c3nc4ncccc4[nH]3)CC2)CC1	18	.
COc1ccccc1-c1cc(C(=O)NCc2ccc(F)cc2)c2cnn(C)c2n1	-4	89µM*
COc1ccccc1N1CCN(Cc2ccc(=O)n(C)c2)CC1	-4	i
COc1ccc(-c2noc(-c3nc(-c4cccnc4)no3)n2)cc1	0	35µM*
Cn1ncc2c(C(=O)NCc3cccnc3)cc(-c3ccc(Cl)cc3Cl)nc21	-12	79µM*
Oc1ccccc1CN1CCNc2cnc(Oc3ccccc3)cc2C1	-12	?
O=C(NCC(F)F)C1CCCCN1Cc1ccc(-c2cccs2)cc1 (configuration not stated)	-10	.
Cc1ccc(-n2c(C)cc(/C=C(\C#N)C(=O)Nc3ccc(C)c(C)c3)c2C)cc1	-8	i
Cc1nn(-c2ccccc2)c2c1C(C)N(C1CCN(C(=O)c3ccc(Cl)nc3)C1)C2=O (configuration not stated)	-2	.
COc1ccc(CCNC(=O)c2nc3cccnc3n(CC(C)C)c2=O)cc1	16	.
Cc1cn2nc(C(=O)N3CCN(c4ccccc4)CC3)cc2c(N(C)Cc2ccccc2)n1	8	25µM*
Cc1cc2cc(-c3c(C)noc3C)nc(N3CCCC3)c2o1	18	?
SMILES	IP6K1 inh	KDM5B inhibitor
CCCc1noc(-c2ccn3c(CNC(=O)C(C)Oc4ccccc4)nnc3c2)n1 (configuration not stated)	19	25µM*
O=C(NCc1ccccc1F)C1CCN(C(=O)c2ccc(-c3cncnc3)cc2)CC1	4	.
Cc1nc2scc(CC(=O)NCC(C)C)n2c(=O)c1-c1cc(C)n(-c2cccc(Cl)c2)n1	-16	?
COc1ccc(N2CC(c3noc(-c4ccc(OC)cc4OC)n3)CC2=O)cc1 (configuration not stated)	-7	i
Cn1nc(-c2ccncc2)cc1NC(=O)c1ccc(C(F)(F)F)cc1	-2	.
CC(C)(C)c1nc(C(=O)NCCc2ccc(Cl)cc2)n2ccncc12	11	79µM*
CN(C)C(=O)c1cc2c(s1)CCC(C(=O)N1CCN(c3ccccc3)CC1)C2 (configuration not stated)	38	i
CC(C)(C)CC(=O)NCc1cccnc1Oc1cccc(C(F)(F)F)c1	21	i
O=C([C@H]1CCCN1C(=O)c1ccc(F)cc1)N1CCCC(c2nc3ccncc3[nH]2)C1 (some centres not stated)	16	.
Cn1ccc(NC(=O)C2(C)CCc3cnc(Nc4ccccc4)nc32)n1 (configuration not stated)	-9	i
COc1ccc(-c2cccc(C(=O)N3CCC(NC(=O)c4ccc(C)cc4)CC3)c2)nn1	5	.
COc1cc(-c2cnc3ccccc3c2)cc2c1OCCNC2	11	i
CC(=O)NC(NC(=S)Nc1cccc(C)c1)C(Cl)(Cl)Cl (configuration not stated)	.	i
O=C1c2cnc(-c3cc4ccccc4o3)nc2OCCN1c1ccccc1	-17	22µM*
